# According to PubChem BioAssay (EPA / NIEHS):
# Records with an inconclusive call do not appear. Active and inactive are the calls of the source. The calls were made as follows: active = hit-call score of the fitted dose curve at least 0.9, where 1 is the maximum; inconclusive = response in the unintended direction; inactive = score below 0.9.
# Legend:
# [1] = target: human Endothelin Receptor Type A (ETA), EDNRA (gene 1909) (UniProt P25101); experiment: NVS_GPCR_hETA: NovaScreen (NVS) G Protein-Coupled Receptor Assay for human Endothelin Receptor Type A (ETA) (AID 2283265)
# Outline: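 Cell-free radioligand displacement using SH-SY5Y-derived protein, 3 h incubation, filter-based scintillation counting. Primary screen in duplicate at 25 uM; actives then run in concentration-response up to 50 uM; loss of binding fitted versus DMSO.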
# [2] = target: human Endothelin Receptor Type B (ETB), EDNRB (gene 1910) (UniProt P24530); experiment: NVS_GPCR_hETB: NovaScreen (NVS) G Protein-Coupled Receptor Assay for human Endothelin Receptor Type B (ETB) (AID 2283267)
# Outline: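 Human astrocytoma cell membranes; radioligand competitive binding read by filter scintillation counting 4 hours after dosing. Single-concentration duplicate screen at 25 uM, then singleton concentration-response up to 50 uM; loss of signal versus DMSO.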
# [3] = target: D(1A) dopamine receptor (Homo sapiens) (UniProt P21728); experiment: NVS_GPCR_hDRD1: NovaScreen (NVS) G Protein-Coupled Receptor Assay for human Dopamine Receptor D1 (DRD1) (AID 2283269)
# Sequence of D(1A) dopamine receptor (Homo sapiens) (P21728 whole entry, looked up): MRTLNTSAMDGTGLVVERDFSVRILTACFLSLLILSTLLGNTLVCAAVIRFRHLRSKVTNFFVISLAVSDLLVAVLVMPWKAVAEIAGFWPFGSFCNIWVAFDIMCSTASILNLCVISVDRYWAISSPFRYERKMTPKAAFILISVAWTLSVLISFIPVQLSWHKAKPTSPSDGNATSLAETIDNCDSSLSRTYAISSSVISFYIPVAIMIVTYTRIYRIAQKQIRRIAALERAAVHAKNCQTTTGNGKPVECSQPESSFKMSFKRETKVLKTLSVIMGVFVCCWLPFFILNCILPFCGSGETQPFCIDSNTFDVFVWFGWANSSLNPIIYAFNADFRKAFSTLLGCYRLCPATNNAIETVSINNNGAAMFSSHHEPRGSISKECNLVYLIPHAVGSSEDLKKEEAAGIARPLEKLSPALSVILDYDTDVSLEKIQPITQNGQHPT
# Outline: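 Radioligand displacement binding on membranes/protein extracted from HEK293 expressing human D1, cell-free; read 1 h after dosing by filter-based scintillation counting. Primary screen in duplicate at 25 uM, actives followed up in concentration series; signal loss versus DMSO baseline.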
# [4] = target: human Thromboxane A2 Receptor (TXA2), TBXA2R (gene 6915) (UniProt P21731); experiment: NVS_GPCR_hTXA2: NovaScreen (NVS) G Protein-Coupled Receptor Assay for human Thromboxane A2 Receptor (TXA2) (AID 2283282);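 also: actives reduce bound radioligand signal relative to DMSO baseline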
# Sequence of human Thromboxane A2 Receptor (TXA2), TBXA2R (gene 6915) (P21731 whole entry, looked up): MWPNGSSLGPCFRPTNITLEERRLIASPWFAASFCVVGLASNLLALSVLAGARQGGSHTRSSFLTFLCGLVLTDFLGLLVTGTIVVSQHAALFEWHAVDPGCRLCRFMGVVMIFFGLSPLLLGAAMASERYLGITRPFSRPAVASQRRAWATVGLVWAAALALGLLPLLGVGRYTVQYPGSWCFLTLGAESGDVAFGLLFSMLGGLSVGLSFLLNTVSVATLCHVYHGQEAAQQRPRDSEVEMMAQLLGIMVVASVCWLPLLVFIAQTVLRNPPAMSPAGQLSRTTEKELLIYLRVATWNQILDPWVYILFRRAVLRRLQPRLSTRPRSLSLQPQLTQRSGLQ
# Outline: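 Cell-free radioligand binding on membrane protein from human platelets; radioligand displacement read by filter-based scintillation counting after 1 h. Primary screen in duplicate at 25 uM, actives then run in concentration series; loss of signal versus DMSO.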
# [5] = target: human Neurokinin, NK2 Receptor, TACR2 (gene 6865) (UniProt P21452); experiment: NVS_GPCR_hNK2: NovaScreen (NVS) G Protein-Coupled Receptor Assay for human Neurokinin, NK2 Receptor (AID 2283278);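 also: actives reduce bound radioligand signal relative to DMSO baseline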
# Sequence of human Neurokinin, NK2 Receptor, TACR2 (gene 6865) (P21452 whole entry, looked up): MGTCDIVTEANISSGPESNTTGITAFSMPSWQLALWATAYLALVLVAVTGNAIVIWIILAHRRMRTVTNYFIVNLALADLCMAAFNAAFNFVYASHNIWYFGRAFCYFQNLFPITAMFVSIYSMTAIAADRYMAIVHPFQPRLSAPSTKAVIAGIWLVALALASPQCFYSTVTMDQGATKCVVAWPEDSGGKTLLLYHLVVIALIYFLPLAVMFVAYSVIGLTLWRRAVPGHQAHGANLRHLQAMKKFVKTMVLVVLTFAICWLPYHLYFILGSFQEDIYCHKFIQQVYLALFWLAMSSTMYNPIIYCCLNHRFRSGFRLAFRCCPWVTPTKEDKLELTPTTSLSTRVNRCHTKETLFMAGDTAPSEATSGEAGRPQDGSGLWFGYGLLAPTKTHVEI
# Outline: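 Radioligand binding on membranes from CHO cells expressing receptor, filter-based scintillation read 4 h after dosing. Initial duplicate screen at 25 uM, actives in concentration series; loss of signal versus DMSO.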
# [6] = target: human Orphanin, Opioid Related Nociceptin Receptor 1 (ORL1), OPRL1 (gene 4987) (UniProt P41146); experiment: NVS_GPCR_hORL1: NovaScreen (NVS) G Protein-Coupled Receptor Assay for human Orphanin, Opioid Related Nociceptin Receptor 1 (ORL1) (AID 2283283)
# Sequence of human Orphanin, Opioid Related Nociceptin Receptor 1 (ORL1), OPRL1 (gene 4987) (P41146 whole entry, looked up): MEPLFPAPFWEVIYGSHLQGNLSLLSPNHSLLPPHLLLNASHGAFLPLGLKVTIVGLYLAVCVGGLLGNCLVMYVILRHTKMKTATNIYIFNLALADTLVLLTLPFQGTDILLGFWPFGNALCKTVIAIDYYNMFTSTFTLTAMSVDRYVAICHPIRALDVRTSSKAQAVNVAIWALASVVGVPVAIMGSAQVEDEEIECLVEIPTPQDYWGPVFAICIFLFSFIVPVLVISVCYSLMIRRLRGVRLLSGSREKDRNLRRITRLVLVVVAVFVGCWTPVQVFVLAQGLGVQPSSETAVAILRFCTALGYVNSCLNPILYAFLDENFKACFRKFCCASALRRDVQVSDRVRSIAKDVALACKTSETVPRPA
# Outline: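 Filter-based radioligand displacement with receptor extracted from HEK293 cells, read 1 hour after dosing by scintillation counting. Duplicate single-point screen at 25 uM; qualifying chemicals then run in concentration-response to 50 uM, analysed relative to DMSO.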
# [7] = target: human Dopamine Receptor D2 (DRD2), DRD2 (gene 1813) (UniProt P14416); experiment: NVS_GPCR_hDRD2s: NovaScreen (NVS) G Protein-Coupled Receptor Assay for human Dopamine Receptor D2 (DRD2) (AID 2283266)
# Sequence of human Dopamine Receptor D2 (DRD2), DRD2 (gene 1813) (P14416 whole entry, looked up): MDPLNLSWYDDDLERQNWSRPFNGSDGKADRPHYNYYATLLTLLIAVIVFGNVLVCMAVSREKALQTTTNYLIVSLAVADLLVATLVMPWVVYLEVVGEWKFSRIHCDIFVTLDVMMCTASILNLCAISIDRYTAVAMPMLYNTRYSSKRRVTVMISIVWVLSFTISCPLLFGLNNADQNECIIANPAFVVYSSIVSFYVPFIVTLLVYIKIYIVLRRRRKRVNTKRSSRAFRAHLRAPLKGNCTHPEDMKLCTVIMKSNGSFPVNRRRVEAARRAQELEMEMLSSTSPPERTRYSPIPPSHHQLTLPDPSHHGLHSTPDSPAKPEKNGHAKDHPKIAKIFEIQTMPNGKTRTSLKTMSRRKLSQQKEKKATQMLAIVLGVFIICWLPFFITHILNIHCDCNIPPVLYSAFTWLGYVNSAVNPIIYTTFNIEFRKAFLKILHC
# Outline: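 Radioligand displacement used human DRD2 membranes extracted from CHO cells and was read by filter-based scintillation counting after 1.5 hours. Primary screening was in duplicate at 25 uM. Loss of signal versus DMSO was fitted, with concentration series in follow-up.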
# [8] = target: Muscarinic acetylcholine receptor M2 (Homo sapiens) (UniProt P08172); experiment: NVS_GPCR_hM2: NovaScreen (NVS) G Protein-Coupled Receptor Assay for human Muscarinic, M2 Receptor (AID 2283273)
# Sequence of Muscarinic acetylcholine receptor M2 (Homo sapiens) (P08172 whole entry, looked up): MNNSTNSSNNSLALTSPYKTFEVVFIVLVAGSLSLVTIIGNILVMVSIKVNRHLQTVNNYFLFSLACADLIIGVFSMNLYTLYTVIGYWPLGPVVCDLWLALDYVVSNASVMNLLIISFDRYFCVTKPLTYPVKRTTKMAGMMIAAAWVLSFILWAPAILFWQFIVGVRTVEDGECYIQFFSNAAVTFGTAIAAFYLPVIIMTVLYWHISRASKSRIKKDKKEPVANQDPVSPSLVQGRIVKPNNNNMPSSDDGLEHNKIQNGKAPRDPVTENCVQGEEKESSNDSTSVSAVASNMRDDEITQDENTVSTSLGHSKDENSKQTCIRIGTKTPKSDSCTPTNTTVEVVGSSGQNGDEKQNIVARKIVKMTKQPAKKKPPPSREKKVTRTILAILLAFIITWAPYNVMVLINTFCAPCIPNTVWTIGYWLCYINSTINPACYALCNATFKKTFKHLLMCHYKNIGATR
# Outline: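 CHO membrane prep, radioligand + test compound, 1 h; filtration, scintillation count. Screen 25 uM duplicate → conc. series for actives. Readout: decrease in binding vs DMSO control.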
# [9] = target: human Neuropeptide Receptor Y1 (NPY1), NPY1R (gene 4886) (UniProt P25929); experiment: NVS_GPCR_hNPY1: NovaScreen (NVS) G Protein-Coupled Receptor Assay for human Neuropeptide Receptor Y1 (NPY1) (AID 2283276)
# Outline: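 Cell-free radioligand binding using receptor extracted from SK-N-MC cells, 1 h incubation, filter-based scintillation counting. Primary screen single concentration 25 uM in duplicate; actives followed in concentration series. Loss of bound signal scored versus DMSO.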
# [10] = target: human Adrenergic, Beta 3 Receptor (Adrb3), ADRB3 (gene 155) (UniProt P13945); experiment: NVS_GPCR_hAdrb3: NovaScreen (NVS) G Protein-Coupled Receptor Assay for human Adrenergic, Beta 3 Receptor (Adrb3) (AID 2283262)
# Sequence of human Adrenergic, Beta 3 Receptor (Adrb3), ADRB3 (gene 155) (P13945 whole entry, looked up): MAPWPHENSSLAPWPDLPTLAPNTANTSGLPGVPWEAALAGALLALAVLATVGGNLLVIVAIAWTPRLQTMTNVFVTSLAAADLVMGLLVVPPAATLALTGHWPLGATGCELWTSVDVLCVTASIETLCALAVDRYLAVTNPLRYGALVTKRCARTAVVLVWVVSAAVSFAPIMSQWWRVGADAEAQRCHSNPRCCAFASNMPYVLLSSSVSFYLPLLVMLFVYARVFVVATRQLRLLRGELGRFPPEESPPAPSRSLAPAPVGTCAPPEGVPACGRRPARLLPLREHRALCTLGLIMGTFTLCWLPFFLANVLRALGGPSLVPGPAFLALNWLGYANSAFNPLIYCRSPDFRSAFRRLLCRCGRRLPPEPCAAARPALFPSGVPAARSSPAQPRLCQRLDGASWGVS
# Outline: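 Membranes from SK-N-MC cells pretreated with isoproterenol and 8-bromo-cAMP were used in a radioligand competitive displacement binding assay. Binding was read by filter-based scintillation counting 1 hour after dosing. Primary screening was in duplicate at 25 uM, with concentration series in follow-up.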
# [11] = target: Type-1 angiotensin II receptor (Homo sapiens) (UniProt P30556); experiment: NVS_GPCR_hAT1: NovaScreen (NVS) G Protein-Coupled Receptor Assay for human Angiotensin II receptor type 1 (AT1) (AID 2283263)
# Outline: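 Membranes from KAN-TS cells; radioligand competitive displacement, 3 h, filtration and scintillation counting. Single-point duplicate screen at 25 uM, then concentration-response up to 50 uM for hits; loss of signal fitted versus DMSO.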
# [12] = target: human Dopamine Receptor D4.4 (DRD4.4), DRD4 (gene 1815) (UniProt P21917); experiment: NVS_GPCR_hDRD4.4: NovaScreen (NVS) G Protein-Coupled Receptor Assay for human Dopamine Receptor D4.4 (DRD4.4) (AID 2283264)
# Sequence of human Dopamine Receptor D4.4 (DRD4.4), DRD4 (gene 1815) (P21917 whole entry, looked up): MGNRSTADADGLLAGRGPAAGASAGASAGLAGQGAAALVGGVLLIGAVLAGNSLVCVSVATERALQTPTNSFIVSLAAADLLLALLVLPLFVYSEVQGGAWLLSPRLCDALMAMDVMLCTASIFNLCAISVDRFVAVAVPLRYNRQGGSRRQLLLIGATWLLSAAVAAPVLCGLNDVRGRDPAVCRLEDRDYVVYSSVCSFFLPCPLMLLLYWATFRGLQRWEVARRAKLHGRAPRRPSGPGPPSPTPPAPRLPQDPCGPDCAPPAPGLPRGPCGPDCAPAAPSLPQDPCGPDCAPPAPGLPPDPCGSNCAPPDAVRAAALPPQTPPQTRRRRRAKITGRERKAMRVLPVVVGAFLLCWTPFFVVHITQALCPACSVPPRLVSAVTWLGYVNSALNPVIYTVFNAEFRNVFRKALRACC
# Outline: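 Radioligand displacement on human DRD4.4 from CHO-derived membranes, 1 hour incubation, bound counts read by filtration and scintillation. Primary screen in duplicate at 25 uM; actives followed up in concentration series.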
# [13] = target: human Histamine 1 Receptor (H1), HRH1 (gene 3269) (UniProt P35367); experiment: NVS_GPCR_hH1: NovaScreen (NVS) G Protein-Coupled Receptor Assay for human Histamine 1 Receptor (H1) (AID 2283268)
# Sequence of human Histamine 1 Receptor (H1), HRH1 (gene 3269) (P35367 whole entry, looked up): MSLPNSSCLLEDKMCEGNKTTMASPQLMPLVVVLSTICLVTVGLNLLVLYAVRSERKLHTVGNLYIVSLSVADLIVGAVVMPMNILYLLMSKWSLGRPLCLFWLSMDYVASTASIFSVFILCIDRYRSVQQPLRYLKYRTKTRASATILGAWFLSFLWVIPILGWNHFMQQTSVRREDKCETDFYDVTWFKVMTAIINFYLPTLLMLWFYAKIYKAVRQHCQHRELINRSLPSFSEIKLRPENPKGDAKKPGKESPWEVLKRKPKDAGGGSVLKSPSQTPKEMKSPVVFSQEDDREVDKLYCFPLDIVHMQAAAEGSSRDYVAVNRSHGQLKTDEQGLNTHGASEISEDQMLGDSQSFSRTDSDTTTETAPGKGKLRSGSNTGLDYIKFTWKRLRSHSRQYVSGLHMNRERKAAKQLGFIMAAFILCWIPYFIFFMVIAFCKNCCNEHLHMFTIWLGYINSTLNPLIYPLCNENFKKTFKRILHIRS
# Outline: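 Cell-free radioligand displacement at human H1 receptor, 1 h, filter scintillation counting; primary screen 25 uM in duplicate, hits in concentration series; loss of binding fitted vs DMSO.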
# [14] = target: human Leukotriene B4 Receptor 1 (LTB4-BLT1), LTB4R (gene 1241) (UniProt Q15722); experiment: NVS_GPCR_hLTB4_BLT1: NovaScreen (NVS) G Protein-Coupled Receptor Assay for human Leukotriene B4 Receptor 1 (LTB4-BLT1) (AID 2283271)
# Outline: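 Radioligand displacement binding on receptor extracted from human neutrophils, cell-free, 1 h after dosing; filter-based scintillation counting. Primary screen in duplicate at 25 uM, actives retested in concentration-response up to 50 uM; loss of signal versus DMSO.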
# [15] = target: human Muscarinic, M4 Receptor, CHRM4 (gene 1132) (UniProt P08173); experiment: NVS_GPCR_hM4: NovaScreen (NVS) G Protein-Coupled Receptor Assay for human Muscarinic, M4 Receptor (AID 2283274)
# Sequence of human Muscarinic, M4 Receptor, CHRM4 (gene 1132) (P08173 whole entry, looked up): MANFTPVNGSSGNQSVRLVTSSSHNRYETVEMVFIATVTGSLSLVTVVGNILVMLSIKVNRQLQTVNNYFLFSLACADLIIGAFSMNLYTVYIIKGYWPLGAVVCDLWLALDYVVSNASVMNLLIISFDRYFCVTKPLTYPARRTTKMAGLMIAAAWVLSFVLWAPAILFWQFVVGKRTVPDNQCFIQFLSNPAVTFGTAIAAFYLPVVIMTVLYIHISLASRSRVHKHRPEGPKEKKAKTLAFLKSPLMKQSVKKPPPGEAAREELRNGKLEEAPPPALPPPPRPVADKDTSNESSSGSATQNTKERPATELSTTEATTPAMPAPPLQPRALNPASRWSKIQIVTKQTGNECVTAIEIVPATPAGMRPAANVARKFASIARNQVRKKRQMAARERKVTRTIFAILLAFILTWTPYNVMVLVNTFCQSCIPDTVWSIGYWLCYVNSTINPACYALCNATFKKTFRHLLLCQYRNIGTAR
# Outline: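 Cell-free radioligand displacement using CHO-derived human M4 receptor protein, 1 h after dosing; bound radioactivity by filtration and scintillation counting. Primary screen single 25 uM duplicate, actives followed in concentration series.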
# [16] = target: human Opioid Receptor Delta 1 (Opiate D1), OPRD1 (gene 4985) (UniProt P41143); experiment: NVS_GPCR_hOpiate_D1: NovaScreen (NVS) G Protein-Coupled Receptor Assay for human Opioid Receptor Delta 1 (Opiate D1) (AID 2283280)
# Sequence of human Opioid Receptor Delta 1 (Opiate D1), OPRD1 (gene 4985) (P41143 whole entry, looked up): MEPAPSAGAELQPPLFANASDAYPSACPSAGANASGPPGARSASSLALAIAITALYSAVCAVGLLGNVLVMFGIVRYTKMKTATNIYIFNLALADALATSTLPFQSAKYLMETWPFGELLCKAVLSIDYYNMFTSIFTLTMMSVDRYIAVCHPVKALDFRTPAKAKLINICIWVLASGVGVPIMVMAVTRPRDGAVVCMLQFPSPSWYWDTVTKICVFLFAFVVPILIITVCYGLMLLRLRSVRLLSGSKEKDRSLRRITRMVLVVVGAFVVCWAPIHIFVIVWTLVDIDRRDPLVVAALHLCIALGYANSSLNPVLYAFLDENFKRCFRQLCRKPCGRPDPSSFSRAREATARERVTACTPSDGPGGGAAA
# Outline: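 Radioligand displacement on membranes from CHO cells expressing the receptor, read by filter scintillation counting 1 h after dosing. Duplicate single-point screen at 25 uM, then concentration series for actives; loss of signal versus DMSO.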
# [17] = target: Neuropeptide Y receptor type 2 (Homo sapiens) (UniProt P49146); experiment: NVS_GPCR_hNPY2: NovaScreen (NVS) G Protein-Coupled Receptor Assay for human Neuropeptide Receptor Y2 (NPY2) (AID 2283277)
# Outline: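 Radioligand binding on membranes extracted from SK-N-MC cells, cell-free, read 1 h after dosing by filter-based scintillation counting. Loss of signal vs DMSO. Primary screen in duplicate at 25 uM; actives followed up in concentration-response up to 50 uM.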
# [18] = target: Muscarinic acetylcholine receptor M1 (Homo sapiens) (UniProt P11229); experiment: NVS_GPCR_hM1: NovaScreen (NVS) G Protein-Coupled Receptor Assay for human Muscarinic, M1 Receptor (AID 2283270)
# Outline: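 Cell-free radioligand displacement using membrane protein extracted from CHO cells, read by filter-based scintillation counting 1 h after dosing. Loss of bound signal fitted versus DMSO; primary screen single concentration 25 uM in duplicate, actives followed by concentration series.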
# [19] = target: Muscarinic acetylcholine receptor M3 (Homo sapiens) (UniProt P20309); experiment: NVS_GPCR_hM3: NovaScreen (NVS) G Protein-Coupled Receptor Assay for human Muscarinic, M3 Receptor (AID 2283272)
# Outline: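 Radioligand displacement binding on human M3 receptor in CHO-derived membranes, 1 h incubation, filter-based scintillation counting. Primary screen in duplicate at 25 uM; actives followed up in concentration series; loss of signal versus DMSO.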
smiles,measurement,setting,value
O=C1CCCCCN1,outcome,[1],inactive
CCCCC(CC)COC(=O)CCCCCCCCC(=O)OCC(CC)CCCC (centres undefined),outcome,[2],inactive
O=C(OC[C@H]1O[C@@H](OC(=O)c2cc(O)c(O)c(OC(=O)c3cc(O)c(O)c(O)c3)c2)[C@H](OC(=O)c2cc(O)c(O)c(OC(=O)c3cc(O)c(O)c(O)c3)c2)[C@@H](OC(=O)c2cc(O)c(O)c(OC(=O)c3cc(O)c(O)c(O)c3)c2)[C@@H]1OC(=O)c1cc(O)c(O)c(OC(=O)c2cc(O)c(O)c(O)c2)c1)c1cc(O)c(O)c(OC(=O)c2cc(O)c(O)c(O)c2)c1,outcome,[3],inactive
same,outcome,[4],inactive
On1ccccc1=S,AC50,[5],8.14 µM (active)
same,AC50,[6],4.73 µM (active)
CNS(=O)(=O)c1cc(C(=O)N2CCC(CCN3C4CCC3CC(n3c(C)nc5ccccc53)C4)(c3cccc(F)c3)CC2)c(Cl)cc1F (centres undefined),AC50,[7],8.72 µM (active)
same,AC50,[3],15.8 µM (active)
same,AC50,[8],9.16 µM (active)
same,AC50,[5],1.71 µM (active)
same,outcome,[6],inactive
CN(C)c1ccc(N=NS(=O)(=O)O)cc1,outcome,[9],inactive
same,AC50,[5],0.656 µM (active)
CCn1nc(Cc2ccccc2)cc1C1CCN(C[C@H]2C[C@H](N(C)[C@@H](C(=O)O)C(C)C)C[C@@H]2c2cccc(F)c2)CC1,outcome,[10],inactive
same,outcome,[7],inactive
same,AC50,[5],20.8 µM (active)
CCc1cc(SCc2sc(-c3ccc(C(F)(F)F)cc3)nc2CN2CCN(c3ccc(OC)cc3)CC2)ccc1OCC(=O)O,AC50,[11],9.64 µM (active)
same,AC50,[12],6.77 µM (active)
same,AC50,[7],4.08 µM (active)
same,AC50,[13],25 µM (active)
same,AC50,[3],11.5 µM (active)
same,AC50,[14],37.3 µM (active)
same,AC50,[15],35.7 µM (active)
same,AC50,[16],7.88 µM (active)
O=C(O)c1cc(N=Nc2ccc(S(=O)(=O)Nc3ccccn3)cc2)ccc1O,AC50,[4],9.98 µM (active)
CCOc1cccc(-n2cc(C(=O)N3CCN(c4cc(C(=O)O)c5ccccc5c4)CC3)nc2-c2ccc(C)cc2)c1,AC50,[13],23.8 µM (active)
same,AC50,[3],17.1 µM (active)
same,AC50,[15],26.1 µM (active)
same,AC50,[5],7.6 µM (active)
same,AC50,[16],9.02 µM (active)
same,AC50,[4],6.65 µM (active)
CC[C@H](C)C(=O)O[C@H]1C[C@@H](C)C=C2C=C[C@H](C)[C@H](CC[C@@H]3C[C@@H](O)CC(=O)O3)[C@H]21,outcome,[1],inactive
C=CCCCCCCCCC(=O)O,outcome,[17],inactive
O=C(O)c1cccc(N(Cc2cccnc2)c2ccc(OC(F)F)c(OC(F)F)c2)c1,outcome,[5],inactive
CCCCCCc1ccc(O)cc1O,AC50,[4],5.72 µM (active)
CC/C(=C\C(=N/O)C(N)=O)C(C)[N+](=O)[O-] (centres undefined),outcome,[10],inactive
same,outcome,[5],inactive
COc1cccc(-c2ccc(/C=C\CN3CCCCCC3)cc2Cl)c1,outcome,[10],inactive
same,AC50,[12],10.2 µM (active)
same,AC50,[7],8.5 µM (active)
same,AC50,[13],11.1 µM (active)
same,AC50,[3],12.6 µM (active)
same,AC50,[18],5.57 µM (active)
same,AC50,[14],14.5 µM (active)
same,AC50,[19],2.41 µM (active)
same,AC50,[8],0.427 µM (active)
same,AC50,[15],1.22 µM (active)
same,outcome,[5],inactive
same,AC50,[16],15.5 µM (active)
